Inconclusive results are not listed. Values without a mark were called inactive. Calls of active or inactive are those of the source. Calls come from the whole dose curve; as a rule, active = well fitted inhibition curve with a large enough effect; inconclusive = small, poorly fitted or top-dose-only effect, or effect the other way; inactive = flat fitted curve, though single readings scatter.
molecular target: Lysosomal acid glucosylceramidase (Homo sapiens) (UniProt P04062); assay: qHTS Assay for Inhibitors and Activators of N370S glucocerebrosidase as a Potential Chaperone Treatment of Gaucher Disease: Purified N370S Glucocerebrosidase Cleavage of Glucosylceramide; conditions: purified N370S GCase; series mostly up to 77.6 µM; activity change, negative = inhibition: at the top concentration
Sequence (P04062 whole entry N409S): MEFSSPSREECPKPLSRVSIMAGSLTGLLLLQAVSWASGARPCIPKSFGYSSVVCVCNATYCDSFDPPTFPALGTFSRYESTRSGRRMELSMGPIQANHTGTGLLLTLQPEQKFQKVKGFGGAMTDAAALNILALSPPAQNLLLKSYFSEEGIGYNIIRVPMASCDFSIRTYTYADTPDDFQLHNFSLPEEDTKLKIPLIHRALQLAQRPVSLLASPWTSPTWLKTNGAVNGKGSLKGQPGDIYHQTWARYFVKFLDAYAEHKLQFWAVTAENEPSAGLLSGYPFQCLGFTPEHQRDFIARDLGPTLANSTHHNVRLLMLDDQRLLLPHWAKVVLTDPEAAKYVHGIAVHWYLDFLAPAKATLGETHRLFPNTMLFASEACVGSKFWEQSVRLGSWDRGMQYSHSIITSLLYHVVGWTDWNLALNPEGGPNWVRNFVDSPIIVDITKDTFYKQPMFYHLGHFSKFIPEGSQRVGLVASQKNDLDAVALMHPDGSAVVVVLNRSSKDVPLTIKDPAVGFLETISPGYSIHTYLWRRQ
Excerpt: NIH Chemical Genomics Center [NCGC]
NIH Molecular Libraries Probe Production Centers Network [MLPCN]
Assay Submitter (PI): Wei Zheng
Glucocerebrosidase (GC) catalyzes the hydrolysis of beta-glucocerebroside to glucose and ceramide in lysosomes. Mutations in the glucocerebrosidase gene result in Gaucher disease, an autosomal recessive lysosomal storage disorder. Many of the mutations encountered in patients with Gaucher disease are missense alterations that may cause misfolding, decreased stability and/or mistrafficking of this lysosomal protein. […] These inhibitors include iminosugar analogs and three non-iminosugar inhibitors identified from a previous HTS of 62,000 compounds with the wild type recombinant enzyme. However, the enhancement of enzyme activity by the chaperone action of an enzyme inhibitor must be balanced against the direct inhibition of the enzyme. An enzyme activator could also function as a chaperone by binding to the enzyme and helping to correct its misfolding and mistrafficking. While activators for GC have not yet been identified, they may have better therapeutic potential than inhibitors. Therefore the discovery and development of chemical activators may provide a new strategy for the chaperone therapy.
We have optimized a new assay using N370S mutant GC derived from the spleen of a Gaucher patient. […] In addition, the MLPCN compound library has expanded, which increases the chance of finding new and better probes.
This assay characterizes compound activity using purified, mutant enzyme cleavage of the native substrate for the enzyme instead of mutant enzyme from tissue homogenate. Compound activity differences may be due to the absence of endogenous cofactors found in tissue homogenate as well as inherent differences in enzyme stability and catalytic activity using the difference substrates.
NCGC Assay Protocol Summary:
This is an enzyme assay using glucosylceramide from soy (Avanti Polar Lipids Catalog #: 131304P) as the substrate and recombinant human glucocerebrosidase as the enzyme preparation. Upon hydrolysis of the substrate, the glucose product can be detected using the Amplex Red Glucose Oxidase Assay Kit (Invitrogen catalog #: A22189). The product of this reaction can be read with a fluorescence plate reader with an excitation at 573 nm and an emission at 610 nm. Data were normalized to the controls for basal activity (without enzyme) and 100% activity (with enzyme). The AC50 values were determined from concentration-response data modeled with the standard Hill equation.
Assay buffer for enzyme reaction: 50 mM citric acid (titrated with potassium phosphate to pH 5.9), 0.01% Tween-20 (pH 5.9 is an optimal condition for this enzyme assay)
Assay buffer for Amplex Red reaction: Tris-HCl, pH 7.5
1536-well assay protocol for the glucocerebrosidase assay:
(1) Add 2 ul/well glucocerebrosidase enzyme solution (5 nM final)
(2) Add 23 nL compounds in DMSO solution. The final titration was 0.7 nM to 77 uM.
(3) Add 1 ul of glucosylceramide solution (50 uM final)
(4) Incubate at 37C for 40 min
(5) Add 2 ul tris-HCl buffer with Amplex Red reagents
(6) Incubate 45 min at room temperature.
(7) Detect the assay plate in a ViewLux plate reader (PerkinElmer) with Ex=573 nm and Em=610nm.
Keywords: Glucocerebrosidase, beta-glucosidase, Gaucher Disease, pharmacological chaperone, chaperone therapy, high throughput screening, glucocerebrosidase inhibitor, MLSMR, MLSCN, NIH Roadmap, qHTS and NCGC

SMILES | activity change, negative = inhibition [%] | Potency
O=S(=O)(c1ccc2c(c1)OCCO2)N1CCN(c2nc(-c3cccs3)nc3ccccc23)CC1 | -13.9 | –
CCOc1ccc(N(CC(=O)Nc2ccc(C)cc2)S(=O)(=O)c2c(C)[nH]c(=O)[nH]c2=O)cc1 | -20.8 | –
COc1cccc(CN(C)c2nc(-c3cccs3)nc3ccccc23)c1 | -8.66 | –
Cc1cccc(/C=N/NC(=O)NC23CC4CC(CC(C4)C2)C3)n1 | -1.18 | –
O=S(=O)(c1ccc(Cl)cc1)N1CCN(c2nc(-c3cccc(Br)c3)nc3ccccc23)CC1 | 6.57 | –
Cc1cc(C)cc(N(CC(=O)NC2CCC(C)CC2)S(=O)(=O)c2c(C)[nH]c(=O)[nH]c2=O)c1 (configuration not stated) | – | 35.5 µM (active)
O=S(=O)(c1ccc2ccccc2c1)N1CCN(c2nc(-c3cccs3)nc3ccccc23)CC1 | -5.05 | –
CCC(=O)OCCNc1nc(-c2ccccc2)nc2ccccc12 | 6.09 | –
Cc1ccc(-c2nc(N3CCN(S(=O)(=O)c4ccc(F)cc4)CC3)c3ccc(Cl)cc3n2)cc1 | -6.45 | –
O=S(=O)(c1ccccc1)N1CCN(c2nc(-c3ccc(F)cc3)nc3cc(Cl)ccc23)CC1 | 12.6 | –
OCCNc1nc(-c2cccs2)nc2ccccc12 | -15.8 | –
COc1ccc(-c2nc(N3CCN(S(=O)(=O)c4ccccc4)CC3)c3ccccc3n2)cc1 | 18.5 | –
N=c1c2c(-c3ccccc3)c(-c3ccccc3)n(Cc3ccco3)c2ncn1CCCn1ccnc1 | -8.82 | –
CCC(C)c1ccc(NC(=O)c2cnn3c(C(F)F)cc(C)nc23)cc1 (configuration not stated) | -16.7 | –
O=S(=O)(c1ccc(Cl)cc1)N1CCN(c2nc(-c3ccc(F)cc3)nc3cc(Cl)ccc23)CC1 | 16.7 | –
COc1cccc(S(=O)(=O)N2CCN(c3nc(-c4cccs4)nc4ccccc34)CC2)c1 | 6.72 | –
Cc1ccc(S(=O)(=O)N2CCN(c3nc(-c4cccs4)nc4ccccc34)CC2)cc1 | – | inactive
O=C(Nc1cnn(Cc2ccc(F)cc2)c1)c1cnn2c(C(F)F)cc(-c3ccccc3)nc12 | -6.37 | –
c1ccc(CNc2nc(-c3cccs3)nc3ccccc23)cc1 | -24.4 | –
COc1ccccc1NC(=O)COc1ccccc1C(=O)Nc1ccccc1 | -31 | –
Clc1ccccc1-c1nccc(NCc2ccccc2)n1 | -2.27 | –
O=C(Nc1cc(Br)ccc1O)c1cnn2c(C(F)F)cc(C3CC3)nc12 | -28.3 | –
